Measured values taken from PubChem BioAssay AID687016 (The Scripps Research Institute Molecular Screening Center, 2013).
About 2,800 (0.76%) of roughly 370,000 compounds were called active. This is one part of a sample in which actives are shown more often than they occur. Values without a mark were called inactive. Rule as the data show it: active = inhibition above about 21%; inactive = the rest.

target: E3 ubiquitin-protein ligase UHRF1 (Homo sapiens) (UniProt Q96T88); assay: blockers of UHRF1 binding to methyl-oligo – biochemical, TR-FRET, human UHRF1, single concentration, counter-screen for MBD2 inhibitor project, primary screen (AID 687016); conditions: UHRF1 binding to methylated oligo, at 4.4 µM, stronger effect = higher value;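 also: UHRF1 SRA domain binding a hemimethylated CpG hairpin DNA probe; 0% = median of test compound wells and 100% = reference inhibitor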
Sequence (Q96T88 whole entry, looked up, the tested form may be a part): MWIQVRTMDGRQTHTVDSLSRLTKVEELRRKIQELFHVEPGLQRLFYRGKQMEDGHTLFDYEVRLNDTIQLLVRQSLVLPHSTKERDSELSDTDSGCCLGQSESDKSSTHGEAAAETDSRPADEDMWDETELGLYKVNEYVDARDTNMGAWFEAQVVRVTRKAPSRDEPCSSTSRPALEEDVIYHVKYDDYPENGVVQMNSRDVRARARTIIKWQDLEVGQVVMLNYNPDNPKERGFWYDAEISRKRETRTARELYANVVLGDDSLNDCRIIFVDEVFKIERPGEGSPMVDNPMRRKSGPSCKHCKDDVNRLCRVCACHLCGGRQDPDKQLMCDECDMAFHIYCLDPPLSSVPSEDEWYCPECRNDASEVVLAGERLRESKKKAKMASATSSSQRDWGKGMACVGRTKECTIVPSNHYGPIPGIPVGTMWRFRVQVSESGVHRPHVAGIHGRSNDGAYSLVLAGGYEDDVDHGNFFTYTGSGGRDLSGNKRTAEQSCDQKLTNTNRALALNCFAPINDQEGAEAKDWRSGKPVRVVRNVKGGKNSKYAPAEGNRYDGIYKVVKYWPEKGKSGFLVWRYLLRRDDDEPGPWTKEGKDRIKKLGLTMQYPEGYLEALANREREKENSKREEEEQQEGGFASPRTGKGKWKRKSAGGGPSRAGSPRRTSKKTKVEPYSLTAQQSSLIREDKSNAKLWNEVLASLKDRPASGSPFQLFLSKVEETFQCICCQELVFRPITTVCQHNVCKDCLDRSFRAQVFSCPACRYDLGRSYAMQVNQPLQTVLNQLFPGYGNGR

Structure (SMILES) | inhibition
CC(C)N1CCCCC(NC(=O)c2ccc3ccccc3c2)C1=O (stereo not given) | -2.66%
CCN(CC)C(=O)Cn1cc(S(=O)(=O)CC(=O)NCc2ccc3c(c2)OCO3)c2ccccc21 | 22.7% (active)
C=CCN1C(=O)[C@@H](CC(=O)NCCCCc2ccccc2)[C@]2(C(=O)OCC)CCCCC/C=C/12 | -1.86%
Cc1nn(-c2ccccc2)c(Cl)c1/C=N/NC(=O)c1nn(C)cc1[N+](=O)[O-] | 23.8% (active)
COc1nc(-c2ccc(Cl)cc2)ccc1-c1noc(-c2cccs2)n1 | 37.1% (active)
O=S1(=O)c2ccc(Br)cc2OC[C@@H](Cc2ccccc2)N1Cc1cn(Cc2ccco2)nn1 | -5.15%
COC(=O)[C@]12C[C@H](CC(=O)NCC34CC5CC(CC(C5)C3)C4)C(=O)N(Cc3ccc(Cl)cc3Cl)C1=C[C@H](COCc1ccccc1)O[C@@H]2C | -0.14%
Cc1noc(C)c1NC(=O)Nc1ccc2c(c1)C(=O)N([C@H](C)CO)C[C@H](C)[C@@H](CN(C)C(=O)Nc1ccc(C(F)(F)F)cc1)O2 | -2.17%
CCC[C@H]1C(=O)CC[C@@]23CCCN2C(=O)CCC[C@@H]13 | -3.81%
Cc1cccc(C(=O)N2CCCC(Nc3ccc(C(C)C)cc3)C2)n1 (stereo not given) | 22.3% (active)
COC(=O)c1ccc2nc(-c3ccc(F)cc3)c(Cc3ccc(C)cc3)n2c1 | 22.9% (active)
O=C(CSc1nc2ccccc2s1)N=Nc1c(O)[nH]c2ccccc12 | -3.32%
O=C(NC1CCC1)c1ccc(C#Cc2cccc(F)c2)c[n+]1[O-] | -2.83%
COc1ccc(N2CCN(CCNS(=O)(=O)c3ccc([N+](=O)[O-])cc3)CC2)cc1 | -0.84%
Cc1ccc(OCCC(=O)OCC(=O)N2c3ccccc3NC(=O)C2(C)C)cc1 | 24.6% (active)
C=C(C)C1CC23C(=O)C4(C(=O)c5ccccc5)C[C@@]5(C)CCC(CC2C1(C)C)(C4=O)C35OC (stereo not given in full) | 0.2%
Cc1cc(/C=N/n2cnnc2)c(C)n1-c1ccc2ncccc2c1 | 0.89%
CN[C@H]1C[C@H]2c3cc(N4CCOCC4)ccc3CCN2C[C@H]1[C@H](C)O | -0.07%
COc1ccccc1C(=O)CSc1nnc(-c2ccccn2)n1-c1ccccc1 | 0.85%
CC(C)C(C#CC1CC1)N(Cc1ccc2c(c1)OCO2)C(N)=NC(=O)/C=C/c1cccc(C(F)(F)F)c1 (stereo not given) | -0.23%
COc1ccc(CSc2nnc(-c3cccc(C)c3)n2C)cc1 | 0.25%
Cc1cc([N+](=O)[O-])nn1Cc1ccc(F)cc1 | 20.9% (active)
Fc1ccc2nc(COCc3nc4ccc(F)cc4[nH]3)[nH]c2c1 | 0.71%
C=CC1=C(C(=O)O)N2C(=O)[C@@H](NC(=O)/C(=N\OCC(=O)O)c3csc(N)n3)[C@H]2SC1 | 77.4% (active)
Cc1cc(C)cc(NC(=O)Cn2cnc3c(nnn3Cc3ccc(F)cc3)c2=O)c1 | 0.23%
CC(C)CC(COCc1ccc(Cl)cc1)N1CCN(C(=O)c2ccc(C(F)(F)F)cc2)CCC1=O (stereo not given) | 10.1%
CCOc1ccc(-n2c(SCC(=O)Nc3cc(C)c(NC(=O)c4ccccc4)cc3OC)nnc2-c2cccs2)cc1 | -0.28%

Structure (SMILES) | inhibition
O=C(CCCCCN1C(=O)C2C3C=CC(C3)C2C1=O)Nc1ccccn1 (stereo not given) | -0.7%
COc1ccc(CCn2c(=N)c(C(=O)NCC3CCCO3)cc3c(=O)n4cccc(C)c4nc32)cc1OC (stereo not given) | 24.6% (active)
Cc1ccc(S(=O)(=O)N(CC(=O)N/N=C/c2ccc(F)cc2)c2cccc3cccnc23)cc1 | 24.1% (active)
Nc1ncnc2c1ncn2[C@@H]1O[C@H](C(=O)NCC(F)(F)F)[C@@H](O)[C@H]1O | -0.85%
COc1ccc(C(=O)NCCSc2ccccc2C)cc1 | 0.98%
Cc1ccc(-n2c(SCC(=O)Nc3cccc4ccccc34)nnc2-c2ccccn2)cc1 | 0.12%
O=C(NCc1cccs1)C1CCCN(S(=O)(=O)c2ccc([N+](=O)[O-])cc2)C1 (stereo not given) | 1.19%
COc1ccc(Cc2n[nH]c(=S)n2NC(=O)Nc2ccc(C)cc2)cc1 | -1.17%
O=C(COc1cccc(Cl)c1)NCc1ccccc1 | 36% (active)
O=C(CSCc1ccc(Br)cc1)Nc1ccc(S(=O)(=O)N2CCCCCC2)cc1 | -1.33%
C[C@H]1CCC/C=C/C(=O)c2c(O)cc(O)cc2CC(=O)O1 | 0.98%
C=CS(=O)(=O)N(Cc1nnn(Cc2ccccc2)c1Br)[C@H](C(=O)OC)C(C)C | 3.67%
COc1ccc(COC[C@H](CC(C)C)N2CCN(C(=O)c3cccc(C(F)(F)F)c3)CCC2=O)cc1 | 21.1% (active)
CC(C)(C)NC(=O)C(c1cccnc1)N(C(=O)c1cnco1)c1ccc(C(C)(C)C)cc1 (stereo not given) | -2.85%
COc1ccc(N2C(=O)C(CC(=O)Nc3ccccc3)N(Cc3ccc(OC)c(OC)c3)C2=O)cc1 (stereo not given) | 1.08%
COC(=O)CN1C(=O)N/C(=C/c2ccc(OC)c(C)c2OC)C1=O | -4.91%
CC(NC(=S)NC1CCCCC1)C(c1ccccc1)N1CCOCC1 (stereo not given) | 0.56%
Cc1cccc(Cn2c(N3CCN(c4ccccc4)CC3)nc3c2c(=O)n(C)c(=O)n3C)c1 | 23.8% (active)
COC(=O)C[C@@H]1CC[C@H]2[C@@H](COc3ccc(NS(=O)(=O)CC(F)(F)F)cc3C(=O)N2C)O1 | 1.54%
CC(NCc1ccco1)C(=O)N1CCCCC1 (stereo not given) | 0.03%
CN(C)CCn1c(=S)[nH]c2ccc(Cl)cc2c1=O | -4.42%
CN(C)CCNC(=O)Cc1ccc([N+](=O)[O-])cc1 | -0.93%
C#CCNC(=O)C[C@H]1C[C@@]2(C(=O)OC)C(=C[C@H](C(C)C)O[C@@H]2C2CC2)N(Cc2ccco2)C1=O | 1.95%
C=CCN1C(=O)[C@@H](CC(=O)N2CCN(C(=O)c3ccco3)CC2)[C@]2(C(=O)OC)CCCCC=C12 | 1.46%
Brc1ccc2nc(-c3ccccc3)c(Cc3ccccc3)n2c1 | 11%
OC(CN1C2=NCCCN2c2ccccc21)c1ccc(Br)cc1 (stereo not given) | 68.9% (active)
COc1ccc(CCN2C(=O)N(c3ccc(OC)cc3)C(=O)C2CC(=O)Nc2ccc(OC)cc2)cc1 (stereo not given) | 37.7% (active)

Structure (SMILES) | inhibition
CCOc1ccc(NC(=O)c2ccc(CSc3nnnn3C)cc2)cc1 | -0.48%
Cc1ccsc1-c1cc(C(=O)O)c2c(ccc3ccccc32)n1 | -2.73%
Cc1cc(C)c2nc(-c3ccco3)cc(C(=O)O)c2c1 | 73.6% (active)
CCOC(=O)[C@]12CCCCC/C=C\1N(Cc1ccc(OC)cc1)C(=O)[C@H]2CC(=O)NCCCN1CCCC1=O | -0.93%
COc1ccccc1Cc1c(-c2ccc(F)cc2)nc2ccc(C)cn12 | 11.5%
COc1ccc(-n2c(COc3ccccc3)nnc2SCC(=O)Nc2ccc3c(c2)OCO3)cc1 | 0.77%
O=C(NCc1ccco1)c1ccc([N+](=O)[O-])cc1Cl | 2.58%
CCN(Cc1ccncc1)C(=O)CCc1ccccc1 | -1.14%
N#Cc1ccc(OC[C@@H](O)CN2CCC(C(O)(c3ccccc3)c3ccccc3)CC2)c(F)c1 | -0.23%
COc1ccc(NC(=O)CN(C)C(=O)c2cc(C)oc2C)cc1 | 0.64%
CCOc1ccc(N(CC(=O)Nc2c(C)n(C)n(-c3ccccc3)c2=O)S(=O)(=O)c2ccc(Cl)s2)cc1 | -0.95%
Cc1ccc(Cn2cc(COC(=O)N(C)Cc3ccccc3)nn2)cc1 | -4.1%
CC(=O)OCCN1CCCC12CCC(c1ccccc1)CC2 (stereo not given) | 0.81%
COc1ccc(C(=O)COC(=O)c2ccc([N+](=O)[O-])s2)cc1OC | 21.7% (active)
CC(C)N1CCCCC(NC(=O)C(C)(C)C)C1=O (stereo not given) | -1.29%
O=C(N1CCOCC1)N1CC[C@H]2[C@H](CCCN2Cc2ccc(F)cc2)C1 | -1.64%
COc1ccc(OCC(=O)Nc2cc(C)c(Cl)cc2OC)c([N+](=O)[O-])c1 | -2.47%
CC(C)C(=O)N1CCN(c2nc(-c3ccccc3)c3c(c2C#N)CC(C)(C)OC3)CC1 | -0.61%
COc1ccc(-n2c(SCC(=O)NC3CCCC3)nnc2-c2ccncc2)cc1 | 0.14%
CCCC(=O)OCC(=O)Nc1cc(Cl)ccc1[N+](=O)[O-] | -3.24%
O=S1(=O)c2c(cccc2N2CC[C@H](O)C2)O[C@@H]2CCN1C2 | 1.23%
Cc1cc([N+](=O)[O-])nn1CCCC(=O)Nc1cccnc1Cl | 1.45%
Cc1ccc(C(=O)O)cc1-c1ccc(/C=C2\SC(=O)N(CC(=O)Nc3ccc4c(c3)OCO4)C2=O)o1 | 12.9%
O=C(C1CCCN1S(=O)(=O)c1ccccc1)N1CCc2ccccc2C1 (stereo not given) | 1.67%
C[C@H]1Cn2cnc(C(=O)N[C@H](C)c3ccccc3)c2C(=O)N1 | 11.2%
O=C(COc1ccccc1)Nc1ccc(N2CCN(C(=O)c3cccs3)CC2)cc1 | 44.9% (active)
